Tau FP inhib = blocks human tau fibril formation measured by polarization. P10636. K18 P301L tau heparin fibrillization, Alexa594 FP, 6 h. Potency, µM (highest dose often 57.7 µM), most hits filed as inhibitors. 280,000 tested, 0.39% active; further: nearly all actives have a fitted effect of over 55% in size
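FP of Alexa 594-tau after heparin (20 uM) induction. Substrate: human K18 P301L, 15 uM unlabeled, 0.24 uM labeled. Buffer 100 mM sodium acetate pH 7. 6 hr, 37 C.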
Tau ThT inhib = inhibitors of human tau fibril formation, thioflavin T binding. P10636. 270,000 tested, 2.1% active. Potency, µM (titrated, usually from 57.4 µM), usual class: inhibitors. recombinant tau K18 P301L, heparin-induced fibrillization, ThT fluorescence; further: nearly all actives have a fitted effect of over 55% in size
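Fibril formation assay: tau K18 P301L at 15 uM with trace Alexa 594 label, heparin inducer 20 uM, pH 7 sodium acetate buffer, 37 C for 6 hr; endpoint ThT signal.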
Tau fluor cs = counter-screen for tau fibril formation inhibitors; tau K18 P301L Alexa594 fluorescence, heparin fibrillization; AID 1463; 280,000 tested, 0.93% active; Potency, µM (top dose mostly 57.7 µM); further: nearly all actives have a fitted effect of over 55% in size
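Human tau K18 P301L (15 uM unlabeled, 0.24 uM Alexa 594-labeled) in 100 mM sodium acetate pH 7 with 20 uM heparin, 6 hr at 37 C. ThT 30 uM added, 1 hr ambient; Alexa 594 FP and total fluorescence read at 555/632 nm.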
TRb-SRC2 inh = inhibitors of human thyroid hormone receptor beta-SRC2 interaction | P10828 | TRbeta-SRC2 peptide binding, fluorescence polarization; receptor liganded with 1 µM T3 | Potency, µM (doses to about 106 µM), usual class: inhibitors | 280,000 tested, 0.065% active; further: nearly all actives have a fitted effect of over 50% in size
Target sequence (P10828 whole entry, looked up): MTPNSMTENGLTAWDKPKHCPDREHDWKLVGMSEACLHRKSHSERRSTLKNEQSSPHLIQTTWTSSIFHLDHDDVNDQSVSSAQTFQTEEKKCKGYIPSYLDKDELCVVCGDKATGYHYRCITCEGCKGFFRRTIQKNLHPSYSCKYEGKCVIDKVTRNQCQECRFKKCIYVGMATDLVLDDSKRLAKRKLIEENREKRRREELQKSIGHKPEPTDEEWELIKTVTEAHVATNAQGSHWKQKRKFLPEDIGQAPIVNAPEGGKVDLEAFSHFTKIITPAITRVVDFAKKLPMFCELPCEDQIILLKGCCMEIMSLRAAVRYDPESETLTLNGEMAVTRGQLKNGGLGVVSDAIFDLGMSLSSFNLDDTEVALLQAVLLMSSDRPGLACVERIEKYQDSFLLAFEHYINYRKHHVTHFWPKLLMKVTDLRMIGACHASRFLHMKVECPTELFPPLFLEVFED
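Human TRb ligand-binding domain (0.6 uM) is mixed with 20 nM Texas Red SRC2 peptide and 1 uM T3; after compound addition and 5 hr at ambient temperature, polarization is measured and normalized to unbound and bound controls.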
TR SRC2 fluor cs = counter-screen for TRb-SRC2 inhibitors: fluorescence interference. TRb/SRC2 Texas Red total fluorescence interference. Potency, µM (highest dose often 106 µM). 280,000 tested, 0.29% active; active means well fitted curve in either direction with a large enough effect; inconclusive means small, poorly fitted or top-dose-only effect
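Human TRb ligand-binding domain at 0.6 uM with 20 nM Texas Red SRC2 peptide in Tris buffer containing 1 uM T3 and 5% DMSO, incubated with compound 5 h at ambient temperature. Total fluorescence (555/632 nm) calculated as parallel + 2 × perpendicular.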
Numbers stand for hits; [ ] = another dose, or the depositor's remark. Only some compounds are listed: those with a hit (about 3.1% of all), similar ones and a draw of the others. Unless noted, the call rests on the fitted dose curve; in most records, active means well fitted curve in the direction sought with a large enough effect; inconclusive means small, poorly fitted or top-dose-only effect, or another doubt; inactive means no such curve, though single readings can be large; an effect the other way counts as inactive or inconclusive.

What do the screens show for `C=C(C)C(=O)OCCCCCCCCCCCC`?
TRb-SRC2 inh: inactive; TR SRC2 fluor cs: inactive

What do the screens show for `CCOCCCNc1nc2c(C)cccn2c(=O)c1/C=C1\SC(=S)N(CC(C)C)C1=O`?
Tau FP inhib: inactive; Tau ThT inhib: inactive; Tau fluor cs: inactive; TRb-SRC2 inh: inactive; TR SRC2 fluor cs: inactive

What do the screens show for `Oc1ccc(NC(=S)Nc2ccc(O)cc2)cc1`?
Tau FP inhib: inconclusive; Tau ThT inhib: 10µM; Tau fluor cs: inconclusive; TRb-SRC2 inh: inconclusive; TR SRC2 fluor cs: inactive

What do the screens show for `CN1c2ccsc2C(O)=C(C(=S)Nc2ccc(F)c(Cl)c2)S1(=O)=O`?
Tau FP inhib: inconclusive; Tau ThT inhib: 20µM; Tau fluor cs: inconclusive; TRb-SRC2 inh: inactive; TR SRC2 fluor cs: inactive

How did CSCC[C@H](NC(=O)[C@@H](NC(=O)[C@H](CCC(=O)O)NC(=O)[C@H](CCSC)NC(=O)[C@H](CC(N)=O)NC(=O)[C@H](CCC(=O)O)NC(=O)[C@H](CC(N)=O)NC(=O)[C@H](CO)NC(=O)[C@H](C)N)[C@@H](C)O)C(=O)O do in these assays?
TRb-SRC2 inh: inactive; TR SRC2 fluor cs: inconclusive

Results for CC(C)COC(=O)c1ccc2c(c1O)C(=O)c1ccccc1C2=O ?
Tau FP inhib: inactive; Tau ThT inhib: 13µM; Tau fluor cs: inconclusive; TRb-SRC2 inh: inactive; TR SRC2 fluor cs: inactive

What do the screens show for `Cc1cccc2c1N(Cc1ccccc1OCCC(C)C)C(=O)C2=O`?
Tau FP inhib: inactive; Tau ThT inhib: 25µM; Tau fluor cs: inactive; TRb-SRC2 inh: inactive; TR SRC2 fluor cs: inactive

How did CCOc1ccc(/C=C/C(=O)Nc2sc3c(c2C(=O)OC)C(C(=O)OC)CC3)cc1 (stereo unspecified) do in these assays?
Tau FP inhib: inconclusive; Tau ThT inhib: 3.2µM; Tau fluor cs: inconclusive; TRb-SRC2 inh: inactive; TR SRC2 fluor cs: inactive

Results for CCN(CC)c1ccc(/C=C2/C(=O)c3ccc(C(=O)O)cc3C2=O)cc1 ?
Tau FP inhib: inconclusive; Tau ThT inhib: 3.16µM; Tau fluor cs: inactive; TRb-SRC2 inh: inactive; TR SRC2 fluor cs: inconclusive

Results for CC(=O)Nc1ccc(NC(=O)c2cccc3c2-c2ccccc2C3=O)cc1 ?
Tau FP inhib: inactive; Tau ThT inhib: inactive; Tau fluor cs: inactive; TRb-SRC2 inh: inactive; TR SRC2 fluor cs: inactive

Results for N#Cc1c(C#N)c(O)c2ccccc2c1O ?
Tau FP inhib: inconclusive; Tau ThT inhib: 14µM; Tau fluor cs: inactive; TRb-SRC2 inh: inactive; TR SRC2 fluor cs: inactive

How did O=[N+]([O-])c1cc(Br)cc(/C=N/n2cnnc2)c1O do in these assays?
Tau FP inhib: inactive; Tau ThT inhib: 8.9µM; Tau fluor cs: inactive; TRb-SRC2 inh: inactive; TR SRC2 fluor cs: inactive

What do the screens show for `O=C(NCCSc1c(-c2ccc(Br)cc2)[nH]c2ccccc12)c1ccc(S(=O)(=O)N2CCOCC2)cc1`?
Tau FP inhib: inactive; Tau ThT inhib: inactive; Tau fluor cs: 4.47µM[quencher]; TRb-SRC2 inh: inactive; TR SRC2 fluor cs: inactive

Results for Cc1cc(C)c2c(CC(=O)Nc3nnc(C(C)C)s3)coc2c1 ?
Tau FP inhib: inactive; Tau ThT inhib: inactive; Tau fluor cs: inactive; TRb-SRC2 inh: inactive; TR SRC2 fluor cs: inactive

How did COC(=O)C(C)Sc1nnc2cc(C)c3cc(C)cc(C)c3n12 (stereo unspecified) do in these assays?
Tau FP inhib: inactive; Tau ThT inhib: inactive; Tau fluor cs: inactive; TRb-SRC2 inh: inactive; TR SRC2 fluor cs: 0.071µM[quencher]

Results for CCCCN(CCCNC(=O)c1cc(Nc2ccc(OC)c(OC)c2)nc2ccccc12)Cc1ccccc1 ?
Tau FP inhib: inactive; Tau ThT inhib: inconclusive; Tau fluor cs: 13µM[quencher]; TRb-SRC2 inh: inactive; TR SRC2 fluor cs: inactive

How did C=CC1=C2C=C(C3CC3)N(CCOC)C=C2C(=O)C(C)(OC(=O)c2ccco2)C1=O (stereo unspecified) do in these assays?
Tau FP inhib: inactive[11.6 µM]; Tau ThT inhib: inactive[11.5 µM]; Tau fluor cs: inactive[11.6 µM]; TRb-SRC2 inh: inactive[11.2 µM]; TR SRC2 fluor cs: inactive[11.2 µM]

Results for Cc1cccc(-n2[nH]c3c4c(ccc3c2=O)C(=O)c2ccccc2C4=O)c1 ?
Tau FP inhib: inactive; Tau ThT inhib: inconclusive; Tau fluor cs: inconclusive; TRb-SRC2 inh: inactive; TR SRC2 fluor cs: inactive

How did COc1ccc(NS(=O)(=O)c2ccc3[nH]c4c(c3c2)CCCCCC4)cc1 do in these assays?
Tau FP inhib: inactive; Tau ThT inhib: inactive; Tau fluor cs: 5µM[quencher]; TRb-SRC2 inh: inactive; TR SRC2 fluor cs: inactive

What do the screens show for `O=c1ccc2cc3c([nH]c4ccc(Br)cc43)oc-2c1O`?
Tau FP inhib: inconclusive; Tau ThT inhib: 14.1µM; Tau fluor cs: inconclusive; TRb-SRC2 inh: inactive; TR SRC2 fluor cs: inactive

Screens: PubChem BioAssay, National Center for Advancing Translational Sciences (NCATS)
